# aSyn 5UTR inh: MLPCN primary screen, SNCA 5' untranslated region. alpha-synuclein 5'UTR reporter, inhibitor activity. inhibition, % (tested at 7.5 µM). hit rate 0.82% among 300,000; in the data active = inhibition above about 60%; inconclusive = no clear call, values can overlap the other calls;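 also: H4 neuroglioblastoma cells stably carrying SNCA 5'UTR luciferase fusion; 0% = DMSO wells and 100% = positive control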
# Jurkat NFkB inh: inhibitors of the PMA/ionomycin-induced NF-kB reporter in Jurkat cells; PMA/ionomycin-induced NF-kB luciferase reporter, luminescence; inhibition, % at 4 µM; hit rate 0.53% among 330,000; AID 435003; in the data active = inhibition above about 50%
# 697 NFkB inh: inhibitors of the PMA/ionomycin-induced NF-kB reporter in 697 B cells; 697 B-cell NF-kB luciferase reporter, 16 h; inhibition, % at 4 µM; hit rate 0.33% among 330,000; in the data active = inhibition above about 35%
# Mdm2 MdmX PPI: human Mdm2/MdmX binding inhibition | hit rate 3% among 330,000 | inhibition, % at 8 µM | SaOS-2 split-luciferase Mdm2/MdmX complementation, luminescence;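 active = inhibition of at least 50% at 8 µM in the primary screen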
# Target sequence (O15151 whole entry, looked up): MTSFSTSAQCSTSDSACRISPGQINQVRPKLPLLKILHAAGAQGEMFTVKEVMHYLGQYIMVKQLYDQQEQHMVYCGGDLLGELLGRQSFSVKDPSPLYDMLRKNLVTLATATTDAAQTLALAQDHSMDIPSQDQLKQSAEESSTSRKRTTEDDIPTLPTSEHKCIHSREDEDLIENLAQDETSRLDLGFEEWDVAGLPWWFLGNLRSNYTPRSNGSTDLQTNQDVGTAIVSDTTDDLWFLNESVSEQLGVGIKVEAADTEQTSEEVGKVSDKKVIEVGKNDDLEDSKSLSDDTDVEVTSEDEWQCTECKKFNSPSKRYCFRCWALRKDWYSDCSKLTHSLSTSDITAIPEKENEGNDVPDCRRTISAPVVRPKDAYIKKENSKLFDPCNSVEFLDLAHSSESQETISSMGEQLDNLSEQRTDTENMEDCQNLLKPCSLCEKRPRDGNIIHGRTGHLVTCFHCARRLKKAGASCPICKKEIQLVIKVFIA
# Target sequence (Q00987 whole entry, looked up): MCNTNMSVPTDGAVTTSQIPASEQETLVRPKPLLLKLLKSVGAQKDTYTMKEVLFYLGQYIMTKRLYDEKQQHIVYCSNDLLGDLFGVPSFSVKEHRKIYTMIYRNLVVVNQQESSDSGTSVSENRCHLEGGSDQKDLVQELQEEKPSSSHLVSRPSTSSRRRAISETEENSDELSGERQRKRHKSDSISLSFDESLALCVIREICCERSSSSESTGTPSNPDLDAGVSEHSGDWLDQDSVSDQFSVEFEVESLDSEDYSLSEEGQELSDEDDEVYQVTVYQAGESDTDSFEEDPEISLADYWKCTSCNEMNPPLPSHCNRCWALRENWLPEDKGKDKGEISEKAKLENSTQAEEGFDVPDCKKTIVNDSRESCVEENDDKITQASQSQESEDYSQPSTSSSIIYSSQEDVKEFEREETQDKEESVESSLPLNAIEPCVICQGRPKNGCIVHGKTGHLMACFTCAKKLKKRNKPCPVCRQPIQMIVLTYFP
# Gli-Sufu block: Gli-Sufu pathway antagonism | Sufu-KO-LIGHT fibroblasts, Gli luciferase reporter luminescence | hit rate 0.74% among 340,000 | inhibition, % at 5 µM;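 active = inhibition above about 55%, limit read from the data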;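 also: 0% = DMSO-treated cells and 100% = wells with medium but no cells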
# CSC inhib: blocks cancer stem cells; inhibition, % at 7.5 µM; AID 2717; hit rate 1.1% among 300,000; cancer stem cell-like cells viability, luminescence; in the data active = inhibition above about 75%; inconclusive = no clear call, values can overlap the other calls; tested in HMLE shEcad cells
# Mdm2 MdmX conf: human Mdm2/MdmX binding inhibition, confirmed; AID 489028; luminescent assay; hit rate 55% among 10,000; inhibition, % at 8 µM; shares compounds with Mdm2 MdmX PPI; in the data active = inhibition above about 40%
# Full FLuc ctr: counter-screen for Mdm2/MdmX inhibitors: full-length luciferase | hit rate 77% among 6,200 | inhibition, % at 8 µM | AID 504607 | shares compounds with Mdm2 MdmX PPI | SaOS-2 full-length luciferase counterscreen, luminescence;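 active = mean inhibition at 8 µM reaching about 37%, which flags the compound as non-specific, limit read from the data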;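 also: p53-null SaOS-2 cells with luciferase driven by a doxycycline-inducible promoter; compound on cells about two nights before reading with doxycycline added after day one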
# Numbers without * were called inactive; ? = inconclusive; . = no result shown; + = active, no number. This is a sample that favours compounds with a hit; in the whole collection about 4.5% have one here.
SMILES,aSyn 5UTR inh,Jurkat NFkB inh,697 NFkB inh,Mdm2 MdmX PPI,Gli-Sufu block,CSC inhib,Mdm2 MdmX conf,others
CCS(=O)(=O)c1ccc(OC)c(N=Nc2ccc(O)c3ncccc23)c1,66*,6,-20,71*,11,-4,54*,Full FLuc ctr=50*
COc1cc(C(=O)/C=C/c2cccnc2)ccc1O,-107,-5,4,51*,12,28,18,
O=C(N/N=C/c1ccc(OCc2ccc(F)cc2)cc1)c1ccccc1,-51,-12,3,22,-38,4,.,
COCCCNC(=O)CSC1=Nc2ccccc2C2=NC(CC(=O)NCc3ccccc3)C(=O)N12 (stereo not drawn),-7,-14,-2,-1,2,.,.,
COc1cccc(-c2cc(C(F)(F)F)n3ncc(C(=O)N4CCc5ccccc5C4)c3n2)c1,16,-10,-7,17,17,11,.,
CCN(CC)CCSc1nc2ccccc2c(=S)n1-c1ccccc1,-24,12,3,51*,22,19,34,Full FLuc ctr=94*
CC(=O)N1N=C(c2ccco2)CC1c1ccco1 (stereo not drawn),-3,4,1,7,-4,-9,.,
COc1ccc(-c2nc(N)nc(C)c2Oc2ccccc2Br)c(O)c1,.,23,-18,67*,2,83*,65*,Full FLuc ctr=53*
CCN(CC)CCC(c1ccc(N(C)C)cc1)c1c(OC)cc(OC)c2c(-c3ccccc3)cc(=O)oc12 (stereo not drawn),.,6,-8,46,11,18,.,
CC(=O)c1nn(-c2cccc(Br)c2)cc1C(=O)c1ccc2ccccc2c1,18,3,0,63*,1,.,30,
CCN1C(=O)[C@H]2[C@@H](c3ccc(-c4ccc(Cl)c(Cl)c4)cc3)N[C@@](Cc3ccccc3)(C(=O)OC)[C@H]2C1=O,28,22,11,57*,5,-5,34,
C/C(=N\NC(=O)c1cc2ccccc2cc1O)c1ccccn1,88*,-7,-183,53*,90*,-9,54*,Full FLuc ctr=24
COc1ccc(-c2nn(-c3ccccc3)cc2/C=C/C(=O)N2CCN(c3ccccn3)CC2)cc1,6,6,-4,59*,17,-6,18,
COC(=O)C1=C(C)NC(C)=C(C(=O)OCC(C)C)C1c1ccccc1[N+](=O)[O-] (stereo not drawn),71*,12,15,72*,6,55,65*,Full FLuc ctr=23
Cc1nc(SCC(=O)Nc2cccc(Cl)c2)n[nH]1,-6,10,7,-6,-93,.,.,
Cc1noc(C)c1COc1ccc(C(=O)Nc2ccccc2)cc1,0,2,-8,-2,-11,-8,.,
Cc1ccc(Nc2c(-c3ccccn3)nc3ccc(C)cn23)cc1,36,-5,-15,74*,19,112*,90*,Full FLuc ctr=52*
CSCC(C)N1CCC(CCC(=O)NC2CC2)CC1 (stereo not drawn),-10,7,10,13,5,-5,.,
C=C(C)CN(CC)c1nc(N)c2c(N)nc3c(c2c1C#N)CC(=O)N3C12CC3CC(CC(C3)C1)C2,-1,35,16,84*,-15,19,54*,Full FLuc ctr=41*
CCc1nc(SCC(=O)Nc2ccc3c(c2)OCCO3)c2oc3ccccc3c2n1,27,-26,-36,86*,8,44,9,
CC(NC(=O)c1ccccc1)C(c1cccs1)N1CCOCC1 (stereo not drawn),1,-9,6,6,0,-20,.,
O=C(CSc1nc(-c2ccccc2)cs1)Nc1nccs1,8,-9,4,59*,9,8,-7,
c1ccc(C(CN2CCOCC2)c2ccccc2)cc1,-33,3,12,-4,1,-19,.,
CC1=NN(c2ccccc2)C(=O)/C1=C\C=C\c1ccccc1,-127,1,-57,66*,22,102*,45*,Full FLuc ctr=29
COc1ccccc1OCC(O)Cn1c(=N)n(Cc2ccccc2)c2ccccc21 (stereo not drawn),5,27,-18,39,37,8,.,
COc1ccc(/C=N/NS(=O)(=O)c2ccc(C)cc2)cc1OC(=O)c1ccccc1,.,5,22,8,2,1,.,
CCOC(=O)CSc1nc2c(c(=O)[nH]1)C(C)(CC)Cc1ccccc1-2 (stereo not drawn),-48,-2,-50,57*,11,71,53*,Full FLuc ctr=54*
